{"source": "paper PMC4336329", "about": "(PLoS ONE, 2015)", "note": "In all, about 310,000 compounds went through this assay and about 14,000 (4.5%) showed an effect of 50% or more. The effect is printed as a negative number. The entries come from a sample that favours strong results as a whole.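 Also: peak tail current of the secondary pulse compared with the same well before compound.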", "data": [{"molecular_target": "human ether-à-go-go-related gene (hERG) potassium channel (human, UniProt Q12809)", "sequence (Q12809 whole entry, looked up)": "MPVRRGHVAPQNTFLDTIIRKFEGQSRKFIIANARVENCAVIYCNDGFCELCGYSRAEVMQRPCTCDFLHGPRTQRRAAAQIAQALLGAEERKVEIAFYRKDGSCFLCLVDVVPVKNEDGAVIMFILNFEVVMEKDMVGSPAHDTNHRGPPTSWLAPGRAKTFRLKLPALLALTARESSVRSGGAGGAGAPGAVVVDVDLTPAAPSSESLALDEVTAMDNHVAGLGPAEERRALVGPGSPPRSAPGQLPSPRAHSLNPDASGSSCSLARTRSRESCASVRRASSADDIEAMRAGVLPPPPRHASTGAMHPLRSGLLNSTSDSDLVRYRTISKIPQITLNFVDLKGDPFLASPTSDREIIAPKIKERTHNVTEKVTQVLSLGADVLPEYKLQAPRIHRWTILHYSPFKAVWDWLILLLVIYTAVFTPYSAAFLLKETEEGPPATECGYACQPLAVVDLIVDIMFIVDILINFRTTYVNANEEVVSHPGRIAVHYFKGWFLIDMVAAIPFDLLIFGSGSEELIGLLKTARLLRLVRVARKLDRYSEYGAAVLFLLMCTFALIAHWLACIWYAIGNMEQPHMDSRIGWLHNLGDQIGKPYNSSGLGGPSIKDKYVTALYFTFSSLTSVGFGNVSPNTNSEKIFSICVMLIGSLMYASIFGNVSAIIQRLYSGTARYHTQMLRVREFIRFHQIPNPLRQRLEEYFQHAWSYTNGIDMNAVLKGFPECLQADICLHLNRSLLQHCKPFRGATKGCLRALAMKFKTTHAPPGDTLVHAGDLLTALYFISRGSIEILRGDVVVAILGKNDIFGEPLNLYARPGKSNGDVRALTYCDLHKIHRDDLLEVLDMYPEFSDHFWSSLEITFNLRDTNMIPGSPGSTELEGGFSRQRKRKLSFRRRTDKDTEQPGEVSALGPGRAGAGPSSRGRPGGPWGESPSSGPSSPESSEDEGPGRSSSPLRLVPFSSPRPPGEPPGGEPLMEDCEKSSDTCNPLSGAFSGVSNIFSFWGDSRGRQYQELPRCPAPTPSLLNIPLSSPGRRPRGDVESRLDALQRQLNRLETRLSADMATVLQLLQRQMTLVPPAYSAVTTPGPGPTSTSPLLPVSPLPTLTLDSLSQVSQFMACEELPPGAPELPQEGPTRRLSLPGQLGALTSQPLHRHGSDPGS", "assay": "primary screen, population patch clamp on CHO cells stably expressing hERG; higher = less effect of the substance", "units": {"hERG current change (%, negative = inhibition) at 10uM": "%"}, "values": [{"smiles": "COc1ccc2c(c1)[nH]c1c(=O)n(CC3CCCO3)cnc12", "note": "(stereo not shown)", "hERG current change (%, negative = inhibition) at 10uM": 11.1}, {"smiles": "N#CCc1ccc(NC(=O)c2ccc(S(=O)(=O)N3CCCC3)cc2)cc1", "hERG current change (%, negative = inhibition) at 10uM": 16.9}, {"smiles": "Cc1ccc(S(=O)(=O)Nc2ccc3nc(-c4cccn4C)[nH]c3c2)cc1", "hERG current change (%, negative = inhibition) at 10uM": -79.3}, {"smiles": "C(=N\\c1nc2ccccc2n1CCN1CCOCC1)/c1cccs1", "hERG current change (%, negative = inhibition) at 10uM": -20.7}, {"smiles": "O=C(CNC(=O)c1ccc(Cl)cc1)c1ccccc1", "hERG current change (%, negative = inhibition) at 10uM": -9.6}, {"smiles": "COc1cccc(CNCCO)c1OCc1ccc(Cl)cc1.Cl", "hERG current change (%, negative = inhibition) at 10uM": -18}, {"smiles": "Cc1c(NP(=O)(c2ccc(Br)cc2)c2ccc(Br)cc2)c(=O)n(-c2ccccc2)n1C", "hERG current change (%, negative = inhibition) at 10uM": -65.7}, {"smiles": "CN(CCc1nc2ccccc2[nH]1)Cc1nc(CC2CC2)no1", "hERG current change (%, negative = inhibition) at 10uM": -13.7}, {"smiles": "CC(C)[C@H]1CN(C)CCN1Cc1cn(C)nc1-c1cccc(Cl)c1", "hERG current change (%, negative = inhibition) at 10uM": -27}, {"smiles": "COc1cc(CN2CCC(C(=O)NCCC(C)C)CC2)ccc1OCc1ccccc1.O=C(O)C(=O)O", "hERG current change (%, negative = inhibition) at 10uM": -67.8}, {"smiles": "CCN1/C(=C\\C=C\\C2=[N+](CC)c3ccccc3C2(C)C)C(C)(C)c2ccccc21.[O-][Cl+3]([O-])([O-])[O-]", "hERG current change (%, negative = inhibition) at 10uM": -96.7}, {"smiles": "CCCCN(CCCC)CCCNC(=O)C1CC(c2cc(C(F)(F)F)cc(C(F)(F)F)c2)=NO1", "note": "(stereo not shown)", "hERG current change (%, negative = inhibition) at 10uM": 3.86}, {"smiles": "COc1ccc(CNCc2cc3c(C(C)(C)C)nn(-c4ccccc4)c3[nH]c2=O)cc1", "hERG current change (%, negative = inhibition) at 10uM": -24}, {"smiles": "CSc1nc(-c2ccc(Cl)cc2)c(C#N)c(=O)[nH]1", "hERG current change (%, negative = inhibition) at 10uM": 13.1}, {"smiles": "COC(=O)c1cc(Br)c(=O)n(CCc2ccc(F)cc2)c1", "hERG current change (%, negative = inhibition) at 10uM": -24.9}, {"smiles": "Br.Cc1ccc(C(=O)C(c2ccccc2)N2Cc3ccccc3C2=N)cc1", "note": "(stereo not shown)", "hERG current change (%, negative = inhibition) at 10uM": -60.3}, {"smiles": "Cc1ccc(-n2nc3c(N4CCC(C(=O)N5CCCCCC5)CC4)nnc(C)c3c2C)cc1", "hERG current change (%, negative = inhibition) at 10uM": -68.7}, {"smiles": "COc1ccccc1N1CCN(/N=C/c2ccc(C(=O)O)cc2)CC1", "hERG current change (%, negative = inhibition) at 10uM": 16.3}, {"smiles": "CCC1CCCCN1CCCNC(=O)c1cn(C)c2ccc(S(=O)(=O)N(C)C3CCCCC3)cc2c1=O", "note": "(stereo not shown)", "hERG current change (%, negative = inhibition) at 10uM": -62.8}, {"smiles": "NS(=O)(=O)c1cccnc1Nc1c(Cl)cccc1Cl", "hERG current change (%, negative = inhibition) at 10uM": 10.6}, {"smiles": "COC(=O)c1cc(S(=O)(=O)N(C)c2ccc(C)c(C)c2)c[nH]1", "hERG current change (%, negative = inhibition) at 10uM": -20.2}, {"smiles": "Cc1ccc(N2CC(C(=O)NCc3n[nH]c(=O)c4ccccc34)CC2=O)cc1", "note": "(stereo not shown)", "hERG current change (%, negative = inhibition) at 10uM": -23.8}, {"smiles": "CCN1CCC(CNCc2cn(-c3ccc(OC)cc3)nc2-c2ccccc2Cl)C1", "note": "(stereo not shown)", "hERG current change (%, negative = inhibition) at 10uM": -9.43}, {"smiles": "CC1(C)Cc2c(sc(NC(=O)c3ccc4ncsc4c3)c2C(N)=O)C(C)(C)N1", "hERG current change (%, negative = inhibition) at 10uM": -30.5}, {"smiles": "CC(C)C(=O)NC(c1ccco1)c1c(O)ccc2ccccc12", "note": "(stereo not shown)", "hERG current change (%, negative = inhibition) at 10uM": 14.1}]}]}
